# Data reported in PubChem BioAssay AID687014 (The Scripps Research Institute Molecular Screening Center, 2013).
# The campaign covered roughly 370,000 compounds. About 6,800 (1.8%) were called active. The full list was thinned out, with actives kept by preference. A number with no mark means an inactive call.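 Rule for the calls: active = activation above a cutoff set at the mean of all screened compounds plus 3 SD (cut at about 10% in these data); inactive = the rest.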
# Tested on: Nuclear hormone receptor DAF-12 (Heterodera glycines), GAL4 fusion
# Assay: H. glycines DAF-12 receptor agonists, primary screen, cell-based, luminescence, HEK293, GAL4 fusion, UAS-luciferase (AID 687014);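 note: 0% = DMSO wells and 100% = sodium butyrate wells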
# Conditions: HEK293 GAL4-hgDAF12 UAS-luciferase reporter, agonist luminescence; at 6.8 µM; stronger effect = higher value; normalized to butyrate control
row,Compound,activation
1,CC(C)(C)n1nc(C2CC2)c(Br)c1NC(=O)c1ccccc1F,-1.55%
2,O=C(NCCc1csc(-c2ccccc2)n1)c1ccccc1F,-3.44%
3,COc1ccccc1CCNC(=O)C1CCN(c2nc(C)cc(C)n2)CC1,-1.32%
4,Cc1ccc2[nH]c(=O)c(CN(CC3COCCO3)C(=O)Nc3ccccc3C)cc2c1 (stereo unspecified),-1.5%
5,CC1CCCN(c2cccc3c2S(=O)(=O)N(Cc2ccc(F)cc2)[C@@H](C)[C@H](c2ccccc2)O3)C1 (stereo partly specified),2.2%
6,O=C(Nc1ncccc1O)c1ccc(S(=O)(=O)N2CCCC2)cc1,26.2% (active)
7,COCCCNC(=O)C[C@H]1C[C@@]2(C(=O)OC)C(=C[C@H](C(C)(C)C)O[C@@H]2C)N(Cc2ccc(Cl)cc2Cl)C1=O,-0.78%
8,COC(=O)[C@H](C(C)C)N1CCc2nnn(Cc3ccc(C)cc3)c2-c2ccccc2S1(=O)=O,1.86%
9,COc1cc(C(=O)Nn2c(O)c(C3=c4ccccc4=NC3=O)sc2=S)ccc1O,5.04%
10,Cc1cccc(NC(=O)/C=C/c2ccc3c(c2)OCO3)n1,17.7% (active)
11,Cc1nc(CNc2ncnc3ccc(-c4ccc5c(c4)OCO5)cc23)cs1,1.56%
12,Cc1nn(-c2ccccc2)c2c1C(c1cccc([N+](=O)[O-])c1)N(c1ccccc1)C(=O)N2 (stereo unspecified),2.5%
13,N#Cc1ccsc1NC(=O)CN1CCCCC1,-0.08%
14,Clc1ccc(-n2c(COc3ccccc3)nnc2SCc2nc3ccccc3[nH]2)cc1,0.78%
15,Cn1cc(S(=O)(=O)NC(c2ccccc2)c2ccccc2)c(=O)n(C)c1=O,-1.46%
16,COc1ccc(-c2onc(C)c2-c2ccc3c(c2)OCCO3)c(O)c1,-2.49%
17,Cc1cc2nc(-c3ccc(NC(=O)c4cccnc4)cc3)oc2cc1C,10.8% (active)
18,CC(C)(C)c1ccc(/C=C/C(=O)Nc2ncccn2)cc1,16.6% (active)
19,Cc1c(C(=O)Nc2ccccn2)oc2ccc(Br)cc12,11.2% (active)
20,O=C(c1ccccc1)C(O)(CN1CCCCC1)c1ccccc1 (stereo unspecified),-0.03%
21,O=C(COc1cccc(F)c1)Oc1ccc(C(=O)c2ccccc2)cc1,3.93%
22,CN(CC(=O)Nc1ccc(Cl)cc1)C(=O)c1ccc(COc2ccccc2)cc1,0.13%

row,Compound,activation
1,O=C(NC1CCCC1)C(c1ccccn1)N(C(=O)c1csnn1)C1CCCC1 (stereo unspecified),-0.77%
2,Nc1ncnc2c1ncn2C1OC(CO)CC1O (stereo unspecified),-1.31%
3,CC1CCCC(C)N1C(=O)CSc1nnnn1C1CCCC1 (stereo unspecified),3.93%
4,CCCCCCN1CCS(=O)(=O)N(Cc2ccc(C(F)(F)F)cc2)C(C(=O)OC)C1 (stereo unspecified),1.39%
5,COc1cccc(CSc2nnc(-c3cccnc3)n2Cc2ccccc2)c1,1.72%
6,O=C(Nc1ccccn1)C1CCN(S(=O)(=O)c2ccc3c(c2)OCCO3)CC1,5.62%
7,CCOC(=O)c1c(Cc2ccc(Cl)cc2)c[nH]c1C,12.8% (active)
8,C=CCN1C(=O)[C@@H](CC(=O)N2CCN(C(=O)OCC)CC2)[C@]2(C(=O)OCC)CCCCC/C=C/12,-0.26%
9,O=C(Nc1ccc(F)cc1)C(CCc1ccccc1)N1CCN(CC(=O)N2CCCC2)CC1 (stereo unspecified),-2.94%
10,COC(=O)c1c(NC(C)=O)sc(C(=O)Nc2ccccc2OC)c1C,-3.24%
11,CC(C)(C)c1ccc(/C=C/C(=O)NCCCn2ccnc2)cc1,3.86%
12,O=C(NC1CCC1)c1ccc(C#Cc2cccc(F)c2)c[n+]1[O-],4.83%
13,Cc1cc(C)c2nc(NC(=O)C3CCCO3)sc2c1 (stereo unspecified),11.9% (active)
14,COC(=O)[C@@]12CCCCC=C1N(CCc1ccc(Cl)cc1)C(=O)[C@H]2CC(=O)NCc1ccc(OC)c(OC)c1,-3.28%
15,COC(CNC(=O)[C@H](Cc1ccccc1)NC1(C(=O)NC2CCCCC2)CCCCC1)OC,1.76%
16,CCOC(=O)c1cc(C(C)C)sc1NC(=O)COC(=O)c1nccnc1N,0.71%
17,COc1ccc(-c2nc3n(c2Br)CCC3)cc1,5.25%
18,O=C(C(=O)N1CCC(CNS(=O)(=O)Cc2ccccc2)CC1)c1cc2ccccc2o1,-2.92%
19,COC(=O)c1cccc(Cn2ccc3ccc(-c4ccc5ccn(C(=O)c6ccccc6C)c5c4)cc32)c1,0.42%
20,COc1ccccc1-c1cc(C(=O)N2CCCCC2)no1,11.7% (active)
21,COC(=O)[C@]12C[C@H](CC(=O)NCCC(C)C)C(=O)N(CCc3ccc(OC)c(OC)c3)C1=C[C@H](C(C)(C)C)O[C@@H]2C,0.69%
22,Cc1ccc(-c2csc(-c3c[nH]c4ccccc34)n2)cc1,13.1% (active)

row,Compound,activation
1,OC(CCl)CCl,2.07%
2,COc1ccc(-n2c(SCC(=O)Nc3ccc4cn[nH]c4c3)nnc2-c2cccnc2)cc1,-0.21%
3,CC(C)c1cc(NCc2ccccn2)n2c(nc3ccccc32)c1C#N,3.15%
4,COC(=O)C1=C(C)N(Cc2ccccc2C(F)(F)F)C(=NCC2CC2)NC1c1cccc(Cl)c1 (stereo unspecified),4.82%
5,COC(=O)[C@]1(Cc2ccccc2)NC=C(C(=O)c2ccccc2)[C@@H]1c1cccc(OC)c1,1.41%
6,O=C(NCc1cccs1)C1CCN(S(=O)(=O)c2ccccc2[N+](=O)[O-])CC1,1.45%
7,C[C@H]1CN([C@@H](C)CO)C(=O)CCCn2nncc2CO[C@@H]1CN(C)C(=O)Nc1ccc(N2CCN(C)CC2)cc1,-1.55%
8,Nc1[nH]c(C(=O)c2ccccc2)c(-c2ccc(Cl)cc2Cl)c1C(=O)c1ccccc1,0.29%
9,O=C(NC1CCCCCCC1)c1cccs1,2.58%
10,Cc1ccccc1N1CCN(CCCN2C(=O)C3CCCCN3C2=O)CC1 (stereo unspecified),2.03%
11,COc1ccc(/C=C2\N=C3CCCN3C2=O)cc1,13% (active)
12,CC(=O)c1cc(C#N)c(SCC(=O)Nc2nccs2)nc1C,8.08%
13,COc1ccc(CN(C)Cc2nc3cc(OC)c(OC)cc3c(=O)[nH]2)c(OC)c1,-1.81%
14,Cc1cc(O)cc(O)c1C(=O)Cc1cnn(-c2ccccc2)c1,-1.43%
15,Cc1cccc(N2O[C@H]3C=CC2CCCC3)n1,-0.73%
16,O=C(OCC#CCSc1nnc(-c2ccco2)o1)c1ccc(F)cc1,-3.04%
17,O=C(N/N=C\c1ccc(Br)cc1)c1ccc(Cn2cccn2)o1,10.5% (active)
18,O=C(CCOc1ccccc1)NCc1ccccc1,0.5%
19,Cc1ccc(SCCC(=O)NC(C(C)C)C(C)C)cc1,-2.93%
20,O=C(N1CCOCC1)N1CC[C@H]2[C@H](CCCN2Cc2ccc(F)cc2)C1,-0.84%
21,CC(=O)O[C@@]1(C(C)=O)CCC2[C@H]3C=C(C)C4=CC(=O)CC[C@@]4(C)C3CC[C@]21C (stereo partly specified),-4.47%
22,COc1ccc(C(=O)COC(=O)c2nn(C)c(=O)c3ccccc23)c(OC)c1,-0.75%
